Compound activity from PubChem.
GLP-1R agonist: qHTS of GLP-1 Receptor Agonists | actives 0.007% (n = 380,000) | Glucagon-like peptide 1 receptor (Homo sapiens), P43220 | HEK293 GLP-1R CRE-luciferase, luminescence, 4-6 h; cells express a hypersensitive GLP-1R form | Potency, µM (series often up to 45.6 µM), without a hit: top-dose activation, usual class: activators; also: % of control where 0% means no effect
Target sequence (P43220 whole entry, looked up): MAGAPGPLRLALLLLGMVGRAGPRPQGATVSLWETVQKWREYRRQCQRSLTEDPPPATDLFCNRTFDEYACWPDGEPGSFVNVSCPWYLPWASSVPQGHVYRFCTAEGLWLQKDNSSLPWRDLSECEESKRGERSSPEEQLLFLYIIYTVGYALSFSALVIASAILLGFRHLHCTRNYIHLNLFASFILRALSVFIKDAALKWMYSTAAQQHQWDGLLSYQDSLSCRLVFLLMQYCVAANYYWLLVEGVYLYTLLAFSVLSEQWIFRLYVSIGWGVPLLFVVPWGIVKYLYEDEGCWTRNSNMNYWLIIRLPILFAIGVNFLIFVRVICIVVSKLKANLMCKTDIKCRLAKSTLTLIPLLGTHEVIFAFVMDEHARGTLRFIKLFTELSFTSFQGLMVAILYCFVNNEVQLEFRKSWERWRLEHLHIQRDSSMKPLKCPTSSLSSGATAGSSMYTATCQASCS
GLP1R cytotox: qHTS of GLP-1 Receptor Inverse Agonists: Cytotox Screen. HEK293 cAMP-luciferase reporter cells, luminescence, 24 h. Potency, µM (highest dose often 38.3 µM), inactives show top-dose activity change, negative = inhibition, most hits filed as inhibitors. actives 0.13% (n = 410,000). AID 624418, 2012;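 also: loss of luciferase light is scored as toxicity; % is scaled to controls: 0 for no effect and ±100 for the full control effect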
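Here, cytotoxicity is scored as loss of luminescence. The MLSMR collection was tested on cells seeded in medium containing 10% Nu serum, with a 24 hr compound exposure preceded by 12 hours of culture.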
GLP1R inv ag: qHTS of GLP-1 Receptor Inverse Agonists (Inhibition Mode) | HEK293 GLP-1R CRE-luciferase, luminescence, 24 h; GLP-1R form is constitutively active | Potency, µM (highest dose often 38.3 µM), for the others: at the highest dose activity change, negative = inhibition, usual class: inhibitors | Glucagon-like peptide 1 receptor (Homo sapiens), P43220 | actives 1.6% (n = 410,000); also: % is scaled to controls: 0 for no effect and ±100 for the full control effect; nearly all actives have a fitted effect of over 55% in size
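Inverse agonism was detected as reduced cAMP-driven luciferase luminescence after 24 h compound treatment. The cells were HEK293 clones expressing constitutively active human GLP-1R with the reporter. Reporter-only and GPR119 cell lines served as counterscreen controls.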
Active calls of the source: *; ? = inconclusive; · = not tested or not shown. The list is not random: actives were taken first. Their share in the collection is about 1.7%. Calls follow the shape of the dose curve; as a rule, active = well fitted curve in the direction sought with a large enough effect; inconclusive = small, poorly fitted or top-dose-only effect, or another doubt; inactive = no such curve, though single readings can be large; an effect the other way counts as inactive or inconclusive. Potency is read from the fitted curve at half-maximal effect.

SMILES | GLP-1R agonist | GLP1R cytotox | GLP1R inv ag
CN(Cc1ccccc1)CC(O)COc1ccc(CNCc2cccnc2)cc1 (stereo not drawn) | -3% | -29% | ?
C/C(=N\NC(=O)c1ccc(Cl)cc1)c1ccc(Br)s1 | -6% | -15% | -5%
CCc1cccc(NC(=O)c2ccc3c(c2)c(C)c(C)n3Cc2ccc(F)cc2)c1 | · | -19% | 10µM*
COc1ccc(C(=O)NCC2(c3ccccc3)CCCC2)c(OC)c1 | ? | 4% | 3.2µM*
Cc1ccc(NC(=S)NC(=O)C2CC2)cc1Cl | -6% | ? | 10µM*
O=C(C1=C[C@@H](c2ccc(C(F)(F)F)cc2)C[C@@H](OCc2ccc(CO)cc2)O1)N1CCN(Cc2ccc3c(c2)OCO3)CC1 | -2% | -2% | -16%
COC(=O)[C@@]12C[C@@H](CC(=O)NCc3cccs3)C(=O)N(Cc3cccc4ccccc34)C1=CCC(C)(C)C2 | · | 1% | 11µM*
CCOc1cc(CNc2ccc(N3CCOCC3)cc2)cc(Br)c1OCC | 12% | 3% | ?
CCn1c(=O)cc(SCC(=O)Nc2cc(Cl)ccc2OC)c2ccccc21 | · | -20% | -3%
O=C(N/C(=C/c1ccco1)C(=O)N1CCOCC1)c1ccccc1Br | -11% | 2% | -13%
CC(C)NC(=O)c1onc(CSc2nc3ccccc3[nH]2)c1C(=O)NC(C)C | 9% | 4% | 16%
CC1CN(C(=O)c2ccccc2OCc2ccc(Cl)cc2Cl)CC(C)O1 (stereo not drawn) | 10% | 20% | 10µM*
O=C(NCCc1c[nH]c2ccccc12)C(=O)c1c[nH]c2ccccc12 | -5% | -30% | 4.5µM*
CC(C)CC(COCc1cccc(Cl)c1)N1CCN(C(=O)c2ccc(C(F)(F)F)cc2)CCC1=O (stereo not drawn) | -2% | -13% | 10µM*
CC[C@]12c3[nH]c4cc(CCC(=O)N(C)C)ccc4c3CCN1C(=O)[C@@H](CC(=O)NCCC1=CCCCC1)C[C@@H]2C(=O)N1CCN(C(=O)c2ccco2)CC1 | -1% | -6% | 0%
Cc1nn(C)c(C)c1S(=O)(=O)N(CC(=O)NCCc1ccccc1)c1ccc(C(C)C)cc1 | · | 1% | -2%
Cc1ccn2c(NC3CCCCC3)c(-c3cccc(SC4CCCCC4)c3)nc2c1 | 4% | -20% | ?
COc1ccc(N2CC(NC(=O)C(c3ccccc3)c3ccccc3)CC2=O)cc1 (stereo not drawn) | · | -13% | -29%
O=C(Nc1ccccc1)C1CC2CCC1C2 (stereo not drawn) | -16% | 0% | -4%
O=C(Cc1cccs1)Nc1ccc(-c2nc3ccccc3[nH]2)cc1 | -1% | -23% | 4.5µM*
COc1ccc(O)c(C2Nc3ccccc3-n3c(-c4ccccc4)c4c(=O)n(C)c(=O)n(C)c4c32)c1 (stereo not drawn) | · | 21% | 3%
CCC(CC)NC(=O)COC(=O)c1ccc(NS(=O)(=O)c2ccc3c(c2)OCCO3)cc1 | 0% | -7% | 2%
CCN(CC(=O)NC(C)(C)C)C(=O)c1cccc(S(=O)(=O)N2CC3(C)CC2CC(C)(C)C3)c1 (stereo not drawn) | 5% | -7% | -25%
COc1ccc(OCC(=O)NCCS(=O)(=O)N2CCN(c3cccc(Cl)c3)CC2)cc1 | · | -2% | -12%
CCc1ccccc1NC(=O)CN1CCCN(Cc2cc(C)ccc2C)S1(=O)=O | · | -2% | -12%
SMILES | GLP-1R agonist | GLP1R cytotox | GLP1R inv ag
COc1ccc(CN2C[C@@H](CO)O[C@@H](n3cnc4c(NCCO)ncnc43)C2)cc1 | 16% | -10% | -3%
Cc1ccc(-c2cc3c(nn2)-c2ccccc2C3=O)cc1 | -2% | 1% | 1.4µM*
O=C1CC(N(CCc2ccccc2)C(=S)Nc2ccccc2)C(=O)N1c1ccc(Br)cc1 (stereo not drawn) | -6% | ? | ?
CC(C)[N+](C)(C)CC#CC(O)(c1ccccc1)c1ccccc1 | 0% | -8% | 5%
CSCCC(c1nc2ccccc2[nH]1)n1c(=O)c(-c2cccnc2)nc2ccccc21 (stereo not drawn) | · | 33% | -15%
S=C(NCc1cccs1)Nc1cccc(Cl)c1 | -5% | -22% | 0%
O=C([O-])c1cc(-c2ccccc2)cc(-c2ccccc2)[n+]1CCc1ccc(Cl)cc1 | -2% | -26% | ?
NC(=O)c1ccc(NC(=O)CCCN2C(=O)NC3(CCCC3)C2=O)cc1 | 5% | -9% | 7%
COc1ccc([C@@H]2[C@@H]3C(=O)N(C(C)(C)C)C(=O)[C@@H]3[C@]3(Cc4ccc(Cl)cc4)C(=O)N(c4ccc(OC)cc4)C(=O)N23)cc1 | 1% | -3% | -10%
CC(C)(C)c1ccc(/C=N/OCC(=O)NCc2ccccc2)cc1 | 15% | 20% | 8.9µM*
CCCn1c(N2CCN(Cc3ccc(Cl)cc3)CC2)nc2ccccc21 | -6% | ? | 11µM*
COc1ccc(-c2coc3c(C(=O)NCCN(C)C)cccc23)c(C)c1 | 3% | 5% | 11µM*
CC(C)(C)c1ccc(C(=O)NCCc2csc(-c3ccc(Cl)cc3)n2)cc1 | · | -4% | 10µM*
O=S(=O)(c1ccc(-c2csc(=Nc3ccc(OC(F)(F)Cl)cc3)n2CCCO)cc1)N1CCCC1 | · | -27% | 10µM*
COc1ccc(CNCCC(c2ccc(OC)cc2)c2ccccc2OC)cc1 (stereo not drawn) | 5% | ? | 10µM*
Cc1ccc(S(=O)(=O)NCC(c2ccco2)N2CCc3ccccc32)cc1 (stereo not drawn) | 13% | 2% | ?
CCc1ccc(C(=O)NCc2ccc(Cl)cc2)cc1 | 0% | -14% | -3%
COc1cccc(/C=C/C(=O)OCC(=O)NCC2CCCCC2)c1OC | -3% | 1% | 31%
Nc1ccn([C@@H]2O[C@H](CO)[C@H](O)C2(F)F)c(=O)n1 | 2% | · | ·
CC1CCc2nc3ncn(Cc4cccc(F)c4)c(=O)c3cc2C1 (stereo not drawn) | · | -7% | 18%
COc1ccccc1Cc1nc2ccccc2nc1SCC(=O)Nc1cccc(Cl)c1C | · | 12% | 14%
CC1CCCN(CCCNC(=O)Cn2ncc3c([nH]c4ccccc43)c2=O)C1 (stereo not drawn) | · | -4% | 7%
Cc1cc(OCc2cc(C(=O)N(C)Cc3ccccn3)no2)cc(C)c1Cl | 0% | 2% | 2µM*
O=C(NC(c1ccccc1)c1ccc2ccccc2n1)C1CCN(CCOc2ccc(Cl)cc2)CC1 (stereo not drawn) | -20% | -5% | 11µM*
CCOC(=O)C(=CNc1cc(Cl)c(-c2ccco2)c(Cl)c1)C(=O)OCC | 12% | 34% | 10µM*
CC(Nc1nc(-c2cccnc2)nc2ccccc12)c1ccccc1 (stereo not drawn) | 6% | -31% | ?
COc1cc(N)c(Cl)cc1C(=O)OCC(=O)NC(=O)NCc1ccco1 | 17% | 4% | 1%
CSc1ccccc1NC(=O)C1(C)CCN1C(=O)CCC1CCCC1 (stereo not drawn) | 12% | 2% | ?
Cc1nc2ccccc2c2oc(C(=O)Nc3ccc4c(c3)OCCO4)cc12 | 1% | 1% | 3%
